# Key:
# Experiment in all cases: PBM binding z-score (relative to random genomic background probes); higher = stronger binding; sequences stand for … in GC…GCGATTGACAGCGTAGAATGAAGG
# [1] = tested on: FXR:RXRa (NR concentration 270 nM, RXRa partner concentration 90 nM)
# Method in brief: (§1)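 Binding z-scores were set against random background probes. The data came from custom Agilent 4×180K protein-binding microarrays carrying double-stranded probes with 34-nt variable regions, incubated 1 h with ligand-free nuclear receptor dimers. Partner-specific antibodies detected binding, and scanned fluorescence was regression-normalized.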
# [2] = tested on: LXRa:RXRa (NR concentration 270 nM, RXRa partner concentration 90 nM)
# Method in brief: as §1
# [3] = tested on: LXRa homodimer (NR concentration 270 nM)
# Method in brief: as §1
# [4] = tested on: LXRb:RXRa (NR concentration 270 nM, RXRa partner concentration 90 nM)
# Method in brief: as §1
# [5] = tested on: LXRb homodimer (NR concentration 270 nM)
# Method in brief: as §1
# [6] = tested on: PPARa:RXRa (NR concentration 270 nM, RXRa partner concentration 90 nM)
# Method in brief: as §1
# [7] = tested on: PPARg:RXRa (NR concentration 180 nM, RXRa partner concentration 90 nM)
# Method in brief: as §1
# [8] = tested on: PPARg:RXRa 270nM:90nM, anti-RXR (NR concentration 270 nM, RXRa partner concentration 90 nM)
# Method in brief: as §1
# [9] = tested on: PPARg:RXRa 30nM:10nM, anti-RXR (NR concentration 30 nM, RXRa partner concentration 10 nM)
# Method in brief: as §1
# [10] = tested on: PPARg:RXRa 90nM:30nM, anti-RXR (NR concentration 90 nM, RXRa partner concentration 30 nM)
# Method in brief: as §1
# [11] = tested on: PPARg:RXRa DBDmut IVT, anti-RXR (DBD mutation: RXRa K156A/R161A, NR concentration 270 nM, RXRa partner concentration 90 nM)
# Method in brief: as §1
# [12] = tested on: PPARg:RXRa IVT, anti-PPARg (NR concentration 270 nM, RXRa partner concentration 90 nM)
# Method in brief: as §1
# [13] = tested on: PPARg DBDmut:RXRa IVT, anti-PPARg (DBD mutation: PPARg1 K132A/R137A, NR concentration 270 nM, RXRa partner concentration 90 nM)
# Method in brief: as §1
# [14] = tested on: PPARg DBDmut IVT, anti-PPARg (DBD mutation: PPARg1 K132A/R137A, NR concentration 270 nM)
# Method in brief: as §1
# [15] = tested on: PPARg homodimer (NR concentration 180 nM)
# Method in brief: as §1
# [16] = tested on: PXR:RXRa (NR concentration 270 nM, RXRa partner concentration 90 nM)
# Method in brief: as §1
# [17] = tested on: PXR homodimer (NR concentration 270 nM)
# Method in brief: as §1
# [18] = tested on: RARa:RXR (NR concentration 270 nM, RXRa partner concentration 90 nM)
# Method in brief: as §1
# [19] = tested on: RARa homodimer (NR concentration 270 nM)
# Method in brief: as §1
# [20] = tested on: RARb:RXRa (NR concentration 270 nM, RXRa partner concentration 90 nM)
# Method in brief: as §1
Sequence,PBM binding z-score [1],PBM binding z-score [2],PBM binding z-score [3],PBM binding z-score [4],PBM binding z-score [5],PBM binding z-score [6],PBM binding z-score [7],PBM binding z-score [8],PBM binding z-score [9],PBM binding z-score [10],PBM binding z-score [11],PBM binding z-score [12],PBM binding z-score [13],PBM binding z-score [14],PBM binding z-score [15],PBM binding z-score [16],PBM binding z-score [17],PBM binding z-score [18],PBM binding z-score [19],PBM binding z-score [20]
GCTGGTAGGTCAGGTTGGTCAGCTAACGGGTACG,1.28,1.03,0.172,0.929,-0.0209,2.05,1.44,1.88,0.102,1.02,3.54,3.65,-0.271,0.163,1.32,0.581,0.431,0.986,0.462,3.16
CCAGACGGGTGAGAAGGTAACTCAGCCTCGATTA,-0.446,-0.488,-0.527,-0.4,-1.08,0.109,0.208,0.0448,-0.616,-0.191,0.114,0.156,-1.55,-1.37,0.298,-0.708,-0.553,-0.463,-0.518,-0.128
GCTAGTCGGTCAGTAAAAGGTCACACACCGGTCG,4.06,4.97,5.34,4.32,0.747,4.67,3.19,4.83,2.43,4.01,2.63,3.74,0.159,0.0206,4.9,5.25,1.05,6.26,2.14,4.65
TAGCCTAGGTCATGGGCCAGTATCCCACGCGAAC,4.49,3.17,0.378,2.29,-0.295,4.04,3.88,3.41,0.754,2.6,1.1,3.14,0.396,-0.233,1.33,1.43,-0.353,2.55,-0.117,3.74
GGAACAAGGGCAAGTTGATAGCAGAGTTTGATGG,0.62,0.417,0.0737,0.264,-0.0748,0.929,1.04,0.726,0.251,0.632,2.92,1.97,-0.205,-0.563,0.831,0.589,1.08,0.364,0.91,2.71
GGAACCAGGGCAAGTTGATAGCAGAGTTTGATGG,1.5,0.969,0.225,0.866,0.488,1.54,1.17,0.853,-0.119,0.257,4.63,3.75,0.246,1.22,1.02,0.554,0.742,0.217,0.68,2.26
AGAATGAGGTTATTAAGATCAGGGTATTGCGGTC,1.3,1.29,0.345,1.09,0.122,2.46,1.41,1.62,0.322,0.93,3.41,2.66,0.601,0.558,1.18,1.21,1.07,1.28,0.859,1.32
TCTATTAGTTGATTAGGGCAACTGAAACAGCGGA,0.195,0.677,0.0182,0.747,0.522,0.782,0.0466,1.87,3.5,2.6,2.22,1.45,1.14,0.725,-0.0911,0.233,0.247,0.283,0.703,0.768
CCTACTTGGTCAGGAGGTCACACACCGGATATGA,3.55,3.69,2.02,3.39,0.285,4.29,3.39,3.9,1.75,3.1,1.61,3.56,0.756,0.0151,3.23,4.26,1.05,4.89,2.31,3.75
ATCGAAAGTTCGTGAGGTGAGTATACAGAAAGGC,1.21,1.26,0.0798,0.398,-0.197,1.88,0.759,0.561,0.146,0.655,-1.13,0.316,0.654,0.402,0.342,1.08,0.69,1.39,0.453,2.17
ACTAGCAGGCCAAGGCTCACTCAAGATTAGTCCG,-0.393,-0.377,-0.331,-0.701,-0.95,-0.271,0.588,0.682,-0.134,0.168,1.13,0.144,-0.648,-0.572,-0.478,-0.766,-0.282,-0.478,-0.56,0.257
ATCTCTAGGTAAGAATCAGTTCAGTGAAGAACGC,0.825,0.702,0.74,0.521,0.992,0.326,0.0299,0.324,0.4,0.435,1.32,0.899,0.992,1.06,1.4,1.05,1.2,0.793,2.09,0.435
TCATACAGGTAAAAGGTGAAAGTCGGTGTGGTAA,1.87,1.87,-0.0272,2.18,0.661,4.39,6.38,6.45,5.73,7.08,3.28,3.68,0.157,1.18,1.6,1.83,0.448,3.13,1.16,2.1
TCTCGGAGGACACGAAGGTCAGAACTTTCCAGAG,0.92,1.16,0.605,1.31,-0.708,1.69,0.527,1.59,2.55,1.96,1.69,0.656,0.251,-1.14,1.13,1.84,1.09,1.81,0.264,3.08
ATAGGTAGGTTAGCTGGGGTCATTCAGACTAGGC,4.92,5.76,2.97,4.81,1.29,4.82,2.59,3.65,1.45,2.69,2.88,2.9,1.18,0.716,3.23,6.38,4.41,5.88,1.73,3.2
ACTATTTGTTGACTTAGGGCAACCGATACGACGC,0.226,0.188,0.404,0.344,1.56,0.197,0.97,0.737,0.434,0.364,0.22,0.532,1.51,1.78,0.884,0.185,0.38,0.364,0.997,1.03
CGTCCAACGTCAATGCTAGGTCAGTGAAAGCATT,-0.119,0.271,0.545,0.323,-0.372,0.371,-0.0757,-0.424,-0.443,-0.334,0.0923,0.146,-0.91,-0.198,-0.138,0.124,-0.688,0.602,-0.434,1.33
CCTTACGGGTCACTGTCAGGTTATAGCATTTGGA,5.05,4.27,0.129,3.23,-0.0879,4.73,3.83,4.04,1.22,2.8,3.32,3.7,0.509,-0.255,3.86,3.99,-0.056,4.71,1.03,3.87
GCTAGCAGGCCATTTGGGCCACTCAATGACGGGC,-0.514,-0.935,-0.951,-1.27,-1.17,-0.573,0.102,-0.789,-0.989,-1.19,0.571,0.308,-1.6,-2.1,-1.14,-0.943,-1.18,-1.05,-0.661,-0.143
CGAACGAGGGCATTAGTTGATAGCAAATGCCGAT,0.0908,-0.0116,-0.501,-0.0875,-0.766,0.595,0.83,0.432,0.0228,-0.0505,2.78,1.35,-1.12,-0.313,-0.0468,0.174,0.377,0.239,-0.278,1.51
CAAACTAGGTCACCTGAAGGTCAAAGTCCGCATG,5.8,5.89,5.41,5.04,1.6,5.79,9.15,7.17,5.48,7.17,8.35,8.25,1.4,0.822,7.4,5.61,2.75,7.1,2.19,5.14
GCTAGTTGATCAGTAAAAGGTCACACACCGGTCG,3.16,4.73,4.21,3.98,0.478,4.53,2.11,4.16,1.58,3.46,0.158,1.96,0.246,0.272,2.88,4.83,0.914,5.64,2.24,3.89
TGAATGAGGTTATAAGCTCAGGGAACGTTGCAAA,1.24,0.975,-0.535,1.01,-0.391,2.67,0.877,2.07,0.7,1.54,1.28,1.28,0.166,0.543,-0.0591,0.55,-0.553,1.26,-1.17,1.04
GGAACGAGGGCAAAGTTGATCGCATCTGTCGACG,1.11,0.829,-0.561,0.545,-0.311,3.82,6.68,6.95,5.94,7.29,3.98,4.13,-0.0459,-0.518,0.458,0.924,0.152,1.42,-0.502,2.32
CCTGCTAGGTCAACGGTCAGCTAAAGCAGCTCGC,4.13,3.09,0.58,2.17,0.4,4,6.12,6.08,3.98,6.08,4.82,4.76,0.645,-0.543,2.2,1.8,-0.372,2.89,0.262,4.45
CCGAGTGGGTTATGGGGCATTCAGGCAACGGTGA,0.128,0.155,-0.051,0.764,-0.129,1.74,2.61,3.77,1.55,3.82,1.23,2.29,-0.951,-0.669,0.384,-0.309,0.21,0.0956,0.0265,0.461
TTTCCAAGGTGAGCTGAGGTCGTTGATCCAACTC,2.71,1.69,-0.117,0.979,-0.192,1.94,0.0102,1.07,0.576,0.913,1.18,2.2,0.272,0.546,0.272,4.97,1.26,2.04,-0.538,2.1
ATCTCTAGGTAAAGATAGTTCTGTGAATGCAAAT,0.34,0.239,-0.054,0.231,0.796,0.344,0.505,0.243,0.378,0.389,2.5,1.5,0.815,1.19,0.736,0.067,0.184,0.347,0.978,0.117

# Reference: the supplement of paper PMC6555819
